Screening data deposited in PubChem by National Center for Advancing Translational Sciences (NCATS).
HEK293 cAMP cs – parental HEK293 cAMP activation (counter-screen); parental HEK293 CNG cAMP sensor, membrane potential fluorescence; Potency, µM (doses to about 57.1 µM), for inactives: at the top dose activation, usual class: activators; actives 2.5% (n = 73,000); AID 938; note: % of control where 0% means no effect; nearly all actives have a fitted effect of over 55% in size
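Parental HEK 293 cells stably expressing a modified CNG channel (no TSHR) report cAMP rise as membrane depolarization. Membrane potential dye with 100 uM RO 20-1724 was loaded for 60 min at room temperature, then compound added for 30 min; fluorescence read at 590 nm.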
PK Bst – pyruvate kinase (B. stearothermophilus) modulation | actives 1.2% (n = 51,000) | purified pyruvate kinase, luminescence ATP production; ribose 5-phosphate activator present at AC10 | Potency, µM; in the data active = potency below about 11 µM; inconclusive = mostly about 12 µM to 25 µM;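 the screen sought inhibitors and activators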;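 note: scaled between full activation by ribose 5 phosphate and full inhibition by luteolin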
GBA activity – human lysosomal glucosylceramidase modulation. Potency, µM. actives 1.1% (n = 48,000). P04062. purified enzyme, resorufin glucoside fluorescence (screen aimed at inhibitors), 20 min; in the data active = potency below about 15 µM; inconclusive = mostly about 16 µM to 33 µM;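 note: the screen sought inhibitors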
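Wild-type enzyme at 0.2 nM final in 50mM citric acid/KH2PO4, 10mM sodium taurocholate, 0.01% tween-20, pH 5.9, with resorufin beta-D-glucopyranoside at 30 uM final. Compounds titrated, 20 min at RT, red fluorescence read; AC50 from titration.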
TSHR agonist – activates the human thyroid stimulating hormone receptor; Potency, µM (top dose mostly 57.1 µM), without a hit: at the top dose activation, hits mostly activators; P16473; AID 926; HEK293-CNG-TSHR cells (CNG channel as cAMP sensor), membrane potential dye, cAMP; actives 0.48% (n = 73,000); active = well fitted activation curve with a large enough effect in the main read-out, with a control signal flat, not every such curve was filed as active; inconclusive = small, poorly fitted or top-dose-only effect, or a change in a side signal; inactive = no such curve, though single readings can be large or run the other way; % of control where 0% means no effect;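 note: the control signal comes from parental cells without the receptor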
Target sequence (P16473 whole entry, looked up): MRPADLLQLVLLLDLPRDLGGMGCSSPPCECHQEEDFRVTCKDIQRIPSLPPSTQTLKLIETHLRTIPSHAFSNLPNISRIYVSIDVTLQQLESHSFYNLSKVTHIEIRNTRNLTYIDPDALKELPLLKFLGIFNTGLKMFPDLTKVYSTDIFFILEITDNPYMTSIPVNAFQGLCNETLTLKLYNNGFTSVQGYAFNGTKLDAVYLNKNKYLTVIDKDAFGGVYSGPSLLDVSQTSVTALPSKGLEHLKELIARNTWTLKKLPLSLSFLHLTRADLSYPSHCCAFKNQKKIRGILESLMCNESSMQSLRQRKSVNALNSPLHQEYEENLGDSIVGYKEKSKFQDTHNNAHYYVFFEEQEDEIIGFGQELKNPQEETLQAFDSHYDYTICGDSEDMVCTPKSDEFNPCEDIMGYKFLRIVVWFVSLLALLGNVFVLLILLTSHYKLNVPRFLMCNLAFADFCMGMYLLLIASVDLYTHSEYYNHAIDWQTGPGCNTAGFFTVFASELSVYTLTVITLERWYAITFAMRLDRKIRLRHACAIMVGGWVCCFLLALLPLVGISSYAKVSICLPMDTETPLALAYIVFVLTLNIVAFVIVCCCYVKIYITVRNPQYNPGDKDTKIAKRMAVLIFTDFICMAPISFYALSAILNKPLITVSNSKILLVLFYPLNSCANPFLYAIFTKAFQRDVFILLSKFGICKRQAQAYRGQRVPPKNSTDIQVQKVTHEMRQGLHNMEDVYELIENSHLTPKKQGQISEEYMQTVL
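HEK 293 cells stably expressing TSHR and a modified CNG channel, with CNG-only parental cells as counterscreen, were preloaded 60 min at room temperature with membrane potential dye containing 100 uM RO 20-1724. Compound exposure was 30 min, and depolarization was read as fluorescence at 590 nm.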
FLuc inh – firefly luciferase inhibition | P08659 | purified firefly luciferase, luminescence, 8 min | Potency, µM (titrated, usually from 57.1 µM), without a hit: top-dose activity change, negative = inhibition, actives largely listed as inhibitors | actives 2.2% (n = 72,000) | AID 411; note: % is set by controls: 0 for no effect and ±100 for the full control effect; nearly all actives have a fitted effect of over 40% in size
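qHTS concentration-response profiling: light output of P. pyralis luciferase with luciferin and 10 uM ATP, imidazole buffer pH 7.2. Read by luminescence after 8-min room-temperature incubation.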
Active calls of the source: *; i = inactive; ? = inconclusive; . = no result shown; [ ] = remark or other dose. This is a sample that favours compounds with a hit; in the whole collection about 5.8% have one here. Unless noted, calls come from the whole dose curve; as a rule, active = well fitted curve in the direction sought with a large enough effect; inconclusive = small, poorly fitted or top-dose-only effect, or another doubt; inactive = no such curve, though single readings can be large; an effect the other way counts as inactive or inconclusive. Potency is the fitted concentration of half-maximal effect.

SMILES | HEK293 cAMP cs | PK Bst | GBA activity | TSHR agonist | FLuc inh
O=C(COC(=O)c1cccs1)c1ccccc1 | 1% | ? | >77 | -4% | 5µM*
C[N@+]1(CCC(=O)c2ccccc2)CC[C@H]2CC[C@H](C2)C1 | 3%[11.4 µM] | . | . | -2%[11.4 µM] | -1%[11.4 µM]
COc1cccc(C(=O)Nc2ccc(C)cc2)c1 | 10% | ? | >77 | -45% | 10µM*
C[C@H](NCCN(C)C)[C@@H]1CCC2C3CCc4cc(O)ccc4[C@H]3CCC21C (stereo not given in full) | -4%[11.4 µM] | . | . | 8%[11.4 µM] | 2%[11.4 µM]
O[C@@H](c1cc(-c2ccc(Cl)cc2)nc2ccccc12)[C@@H]1CCCCN1 | -13%[11.4 µM] | . | . | 0%[11.4 µM] | 2%[11.4 µM]
O=C(NCc1ccco1)C(c1ccco1)N(CCc1ccccc1)C(=O)Cn1nnc2ccccc21 (stereo not given) | 16µM* | >57 | >77 | ? | -3%
Cc1cccc(-c2cc3nc4c(c(N5CCOCC5)n3n2)CCCC4)c1 | ? | ? | >77 | ? | 16µM*
c1cncc(-c2nc(-c3ccc4c(c3)OCO4)cs2)c1 | 26% | ? | >77 | 5% | 13µM*
Cn1c(CNc2nc3ccccc3n2C)nc2ccccc21 | 5% | . | . | 10% | -2%
Cc1ccc(S(=O)(=O)Nc2ccc3c(c2)ncn3C(C)(C)C)cc1 | 8% | . | . | 4% | 2%
O=C(O)[C@@H]1CCCN[C@H]1C(=O)O | 11% | . | . | 4% | -7%
COCC(=O)N1CCC2(CC1)CN(c1ccccn1)C2 | 16µM* | . | . | ? | 0%[11.4 µM]
N#Cc1nc(-c2ccco2)oc1N1CCCC1 | 11% | >57 | >77 | 7% | 6%
NCCC[C@@H](CC(=O)N[C@@H]1CCCC[C@H]1C(=O)N[C@H](CC(=O)N[C@@H](CCC(=O)O)CC(=O)O)Cc1c[nH]c2ccccc12)NC(=O)C[C@H](CO)NC(=O)[C@@H]1CCCC[C@H]1N | 27% | . | . | . | .
CCCCC(=O)Nc1cccc(-c2cn3ccsc3n2)c1 | 3% | i | ? | -2% | 13µM*
COc1ccc(-c2nn3c(-c4cccc(C)c4)nnc3s2)cc1OC | ? | >57 | >77 | ? | 0%
COc1ccc(N2CCN(C(=O)CSc3ccccc3)CC2)cc1 | -1%[11.4 µM] | . | . | -6%[11.4 µM] | -2%
O=C(O)[C@@H]1[C@@H]2C[C@H]([C@@H](Br)[C@H]2N2C(=O)CCC2=O)[C@@H]1C(=O)O | 7%[11.4 µM] | . | . | -4%[11.4 µM] | 2%[11.4 µM]
CCOc1ccc(-c2nnc(N(CC)C(=O)C3CCC3)s2)cc1 | 14% | ? | >77 | -2% | 16µM*
c1cncc(-c2nnc(-c3ccco3)o2)c1 | 4% | >57 | >77 | -2% | -3%
Cc1cccc(NC(=O)c2ccc(NS(=O)(=O)c3c(C)noc3C)cc2)c1 | -2% | >57 | 12* | -10% | 1%
Cn1cc(S(=O)(=O)Nc2ccc(F)cc2F)c(=O)n(C)c1=O | 19% | . | . | 2.5µM* | 6%
O=C(O)c1cc(-c2ccc(-c3ccccc3)cc2)nc2cc3ccccc3cc12 | 5%[11.4 µM] | . | . | -2%[11.4 µM] | ?
CCCCNc1nc(C)nc2c1nc(-c1ccccc1)n2CCCN(C)C | 28% | . | . | 22% | .
CN(C)c1ncc2nc(-c3ccccc3)c(=O)n(C[C@H]3CCCO3)c2n1 | 20% | . | . | 15% | -1%[11.4 µM]
SMILES | HEK293 cAMP cs | PK Bst | GBA activity | TSHR agonist | FLuc inh
O=C(NC1=NCCS1)c1ccc(-c2ccc(Cl)cc2)o1 | 3% | 5.4* | ? | -2%[11.4 µM] | 7.9µM*
COc1cc(C(=O)O[C@@H]2CC(C)=CC[C@@]3(C)CC[C@](O)(C(C)C)[C@H]23)ccc1O | 23% | . | . | 9% | 2%[11.4 µM]
COc1cc(OC)c(OC)cc1CN(C)CCc1ccccn1 | 3% | >57 | 15* | 12% | 3%
CCOC(=O)c1sc(NC(=O)CSc2nnnn2-c2ccc(C)cc2C)nc1C | 25µM* | >57 | >77 | ? | 2%
CCOCCCN(C(=O)CNC(=O)c1ccco1)C(C(=O)NC1CCCC1)c1ccccc1C (stereo not given) | 32µM* | >57 | >77 | ? | -2%
Cc1cc(C(=O)COC(=O)CCC(=O)c2ccc3c(c2)OCCO3)c(C)n1Cc1ccco1 | 23% | >57 | >77 | 5% | -6%
CCc1ccc(-c2nc(-c3ccncc3)no2)cc1 | 30%[11.4 µM] | . | . | 19%[11.4 µM] | 5µM*
c1ccc(-c2nc(-n3ccnc3)nc(-n3ccnc3)n2)cc1 | -3% | 0.94* | >77 | 12% | 4%
Cc1sc(NC(=O)c2ccccc2)c(C(=O)N2CCN(C)CC2)c1C | 10% | >57 | 12* | -2% | 1%
COc1ccc(Oc2ncc3nc(-c4cc(F)cc(F)c4)c(=O)n(C)c3n2)cc1 | 20% | . | . | -2% | 0%[11.4 µM]
CCC/C=C(\CCC)C(NC(=O)OCC(C)C)c1ccccc1 (stereo not given) | -5% | . | . | 8% | .
COC(=O)N1CCC2(CC1)CCN(c1ccccc1)CC2 | 19% | . | . | -2% | 2%[11.4 µM]
Cc1ccc(S(=O)(=O)CC(=O)Nc2ccc(S(=O)(=O)Nc3onc(C)c3C)cc2)cc1 | -2% | >57 | >77 | 3% | -1%
CCc1ccc(NC(=O)c2noc3c2CCCCC3)cc1 | -3% | >57 | >77 | -5% | -22%
c1ccc(-c2nnn(CCN3CCCCC3)n2)cc1 | 9%[11.4 µM] | . | . | 1%[11.4 µM] | 1%[11.4 µM]
COCCn1c(=O)c(C)nc2cnc(Oc3ccc(OC)cc3)nc21 | 32µM* | . | . | ? | 0%[11.4 µM]
Cn1cc(C(=O)c2ccccc2)cc1-c1nc2ccccc2n1C | 30% | >57 | >77 | 35% | -1%
CCOc1ccc2nc(SCC(=O)N3CCCCCC3)c(C#N)cc2c1 | 16µM* | . | >77 | ? | -1%
N#Cc1c(/N=C/c2ccco2)sc2c1CCC2 | -7% | . | >77 | -2% | 2.5µM*
CCOC(=O)CSc1nnc2n(Cc3ccccc3)c(=O)c3c4c(sc3n12)CCC4 | . | 5.1* | . | . | 0%[25.5 µM]
Cc1cccc(CNc2ncnc3ccc(-c4ccccc4CN(C)C)cc23)c1 | -2% | . | . | 0% | 1%[2.29 µM]
CN(C)CCC(=O)c1ccc2c(c1)OCO2 | -6% | >57 | >77 | -8% | 6%
N=c1cc(C2(O)CCCCC2)n2c(nc3ccccc32)s1 | 5% | 1.1* | >77 | 12% | 1µM*
O=C(COC(=O)c1cccc(NC(=O)c2ccco2)c1)c1ccc(Br)cc1 | ? | . | . | ? | 2.5µM*
CCCCc1ccc(Nc2ncnc3nc[nH]c23)cc1 | -23% | . | . | 6% | 0%
COc1cccc([C@@H]2Oc3ccc(OC)cc3/C(=N/OC[C@@H](O)COCc3ccco3)[C@@H]2O)c1 | 1%[11.4 µM] | . | . | -2%[11.4 µM] | 1%[11.4 µM]
Fc1ccccc1CSc1ncnc2c1oc1ccccc12 | ? | ? | . | ? | 13µM*
CCOC(=O)C1=C(C)NC(C)=C(C(=O)OCC)C1c1ccc(OC)cc1 | 4% | >57 | ? | 23% | 2%
